Screening results deposited in PubChem by National Center for Advancing Translational Sciences (NCATS).
Rows were chosen to be rich in hits. Some 6.5% of all compounds tested hit in one or more screens of this group.
MARV entry inh – qHTS for inhibitors of binding or entry into cells for Marburg Virus | Marburg virus pseudotyped entry inhibition, cell reporter | Potency, µM (top dose mostly 37.8 µM), actives largely listed as inhibitors | 300,000 tested, 1.8% active; calls by dose curve; tested in HEK293 cells
Vaccinia mCherry – qHTS for Stage-Specific Inhibitors of Vaccinia Orthopoxvirus: mCherry Reporter Primary qHTS; Potency, µM (top dose mostly 36.5 µM), usual class: inhibitors; Vaccinia virus mCherry reporter infection, fluorescence; 310,000 tested, 0.63% active; calls by dose curve; tested in A549 cells; further: nearly all actives have a fitted effect of over 35% in size
LASV entry inh – qHTS for Inhibitors of binding or entry into cells for Lassa Virus. Lassa virus pseudotype entry inhibition, cell reporter. Potency, µM (titrated, usually from 37.9 µM), most hits filed as inhibitors. 300,000 tested, 1.2% active; calls by dose curve; tested in HEK293 cells; further: nearly all actives have a fitted effect of over 50% in size
VACV Venus inh – qHTS for Stage-Specific Inhibitors of Vaccinia Orthopoxvirus: Venus Reporter Primary qHTS; Vaccinia virus Venus reporter expression, fluorescence; Potency, µM (series often up to 36.5 µM), hits mostly inhibitors; 330,000 tested, 0.46% active; calls by dose curve; tested in A549 cells; further: nearly all actives have a fitted effect of over 30% in size
FMDV antiviral – High Throughput Screening for Foot and Mouth Disease Virus Antivirals; FMDV antiviral cell-based qHTS; Potency, µM (titrated, usually from 57.9 µM), hits mostly inhibitors; 410,000 tested, 1.2% active; AID 1159524, 2015; calls by dose curve; tested in HEK293T cells; further: read-out not given here; nearly all actives have a fitted effect of over 45% in size
HCMV inh – qHTS Assay for inhibitors of the human cytomegalovirus (HCMV); HFF cells, HCMV-luciferase reporter, 72 h; stronger effect = lower value; activity change, negative = inhibition, % at 57.5 µM; 410,000 tested, 4.5% active; AID 1259415, 2018; in the data active means activity change below about -60%; inconclusive means no clear call, values can overlap the other calls; inactive means above about -39%
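Steps: HFFs plated, 16 h 37C; compounds added; HCMV-luciferase added to MOI 1 PFU/cell; 72 h 37C; OneGlo reagent, 5 min room temperature; luminescence read, normalized to controls.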
Hits are given with their value; i = inactive; ? = inconclusive; nt = no result given; ! = not active in a repeat; [ ] = remark or other dose.

SMILES	MARV entry inh	Vaccinia mCherry	LASV entry inh	VACV Venus inh	FMDV antiviral	HCMV inh
O=C(COC(=O)c1ccccc1C(=O)c1ccccc1)Nc1ccc(SC(F)F)cc1	?	i	16.4µM	i	?	i
COc1ccc(N(CC(=O)NCc2ccccc2Cl)S(=O)(=O)c2c(C)[nH]c(=O)[nH]c2=O)cc1	i	i	i	i	i	i
CC(=O)Nc1ccc(N/C(C)=C/C(=O)c2cccnc2)cc1	i	i	i	i	i	-61
C[C@H](NC(=O)/C(C#N)=C/c1ccc(O)c(O)c1)c1ccccc1	?	nt	?	nt	i	nt
CCOC(=O)c1c(C)[nH]c(C(=O)OCC(=O)N2c3ccccc3CC2C)c1C (configuration not stated)	?	?	?	i	?	i
CC1CCCCC1S(=O)C1=C(C(=O)O)CCCC1 (configuration not stated)	i	nt	nt	nt	nt	nt
Cc1nc(N2CCCC2)c2c(C(=O)Nc3cccc(Cl)c3)c(C)oc2n1	nt	i	i	i	i	i
N=c1c(C(=O)NCC2CCCO2)cc2c(=O)n3ccccc3nc2n1Cc1ccc(Cl)cc1 (configuration not stated)	nt	nt	nt	nt	i	-83
COc1ccc(C(=O)CSc2nnc(CNc3nc(-c4ccccc4)cs3)n2C)cc1	?	nt	i	i	40µM	i
CC(C)c1ccc(/C=C/C(=O)Nc2nncs2)cc1	?	i	8.9µM	i	i	?
Cc1cc(C)c(NC(=O)Cn2nnc(C(=O)NCc3cccs3)c2N)c(C)c1	?	i	i	i	40µM!	i
Cn1nnnc1Sc1ccc([N+](=O)[O-])cc1Cl	?	10µM	i	?	i	?
COc1ccc(CCC(=O)NCc2ccc3c(c2)CCN3C(=O)c2ccc(Cl)cc2)cc1	nt	i	?	i	i	i
Oc1ccc2c(c1)oc1cc(O)ccc12	i	10µM	?	?	i	?
Cc1cccc(N2CCN(C(=O)CCS(=O)(=O)c3ccc4c(c3)CC(=O)N4C)CC2C)c1 (configuration not stated)	nt	i	i	i	i	i
N=c1n(Cc2ccccc2)c2ccccc2n1CC(O)COc1ccc(Cl)cc1Cl (configuration not stated)	?	?	?	?	35µM	-101
NS(=O)(=O)c1cccc(NC(=O)c2cncc(Br)c2)c1	nt	nt	nt	nt	i	i
CC1=C(C(=O)c2ccccc2)C(c2ccc(OC(F)F)cc2)NC(=S)N1 (configuration not stated)	3.98µM	i	?	?	?	i
COc1cc(CNCCc2ccccc2)cc(Br)c1OCC(=O)Nc1ccccc1C	20.6µM	nt	i	nt	i	i
C/C=C(/C(=C/C)c1ccc(O)cc1)c1ccc(O)cc1	i	i	26µM	i	?	i
O=C(Nc1ccc(Cc2ccncc2)cc1)c1ccc(S(=O)(=O)N2CCOCC2)cc1	?	?	?	?	17.8µM	-73.3
COc1ccccc1C(=O)Nc1ccc(Cc2ccncc2)cc1	i	i	i	i	i	i
S=C(NCCSCc1ccc(Cl)cc1Cl)Nc1ccccc1	?	i	?	?	?	-62.0
COc1cccc(NC(=O)Nc2ccc3nc(N4CCN(C)CC4)cc(C)c3c2)c1	nt	?	i	i	i	-101
Cc1ccccc1CNC(=O)c1ccc2nc(SCc3ccc(F)cc3)n(C)c2c1	i	i	nt	i	i	i
SMILES	MARV entry inh	Vaccinia mCherry	LASV entry inh	VACV Venus inh	FMDV antiviral	HCMV inh
Cc1cc(C)cc(C(=O)N2CC(=O)Nc3ccccc32)c1	?	i	?	?	i	-81
c1cncc(CNc2ncnc3sccc23)c1	i	i	i	i	?	i
CNc1ccc(/C=C/c2ccccc2)cc1	nt	i	nt	i	nt	nt
CCOc1cc(C2C(C(=O)OC)=C(C)NC3=C2C(=O)c2ccccc23)cc(Br)c1OCC (configuration not stated)	?	i	i	i	i	i
COc1ccc(/C=C2/CCC(CN3CCOCC3)C2=O)cc1 (configuration not stated)	?	i	13µM	i	18µM	-98
COc1ccccc1Nc1ncc2c(n1)CCN(CC(C)C)C2	nt	i	?	i	i	i
CCCOC(=O)c1ccc(-[n+]2c(-c3ccccc3)cc(-c3ccccc3)cc2-c2ccccc2)cc1	nt	i	nt	?	14µM	-98
CCN1/C(=C/c2sc(-c3ccccc3C)c[n+]2C)Sc2ccccc21	?	?	?	?	11µM	-97
CCC1=Nc2cc(C(=O)NC3CCCC3)ccc2Sc2ccc(Br)cc21	?	i[7.34 µM]	?	i[7.34 µM]	i	?
CN(C)c1ccc(/C=C/c2ccc3c4ccccc4ccc3[n+]2-c2ccccc2)cc1	?	i	11.2µM	i	12.6µM	-99.0
O=C(Cc1ccccn1)c1ccccc1	nt	i	nt	i	i	i
CCc1ccccc1N(C)S(=O)(=O)c1ccc2c(c1)C(C)(C)C(=O)N2C	nt	i	i	i	i	i
COc1cc(NC(=O)c2cccs2)c(C(=O)OCC(=O)c2cc(C)n(-c3ccc(F)cc3)c2C)cc1OC	?	i	?	i	?	i
COc1ccc(NC(=O)Nc2cccc(OCc3cc(=O)n4cccc(C)c4n3)c2)c(OC)c1	nt	i	i	i	i	i
CSc1oc(-c2ccco2)nc1S(=O)(=O)c1ccc(C)cc1	?	i	i	i	i	i
CC(C)(C)NC(=O)NC(=O)COC(=O)c1cccc(S(=O)(=O)N2CCCCC2)c1	i	i	i	i	i	i
CCSc1ncc(Cl)c(C(=O)Nc2nc3ccc(OC)cc3s2)n1	i	i	i	i	i	i
COc1ccc(CCN(C)c2ncnc3sccc23)cc1OC	nt	nt	nt	nt	28µM	?
O=S(=O)(NCCN1CCN(S(=O)(=O)c2ccccc2F)CC1)c1ccccc1F	?	i	i	i	i	i
COc1ccc2c(C)c(CCC(=O)NCc3cccc(Cl)c3)c(=O)oc2c1	i	i	i	i	i	i
O=S(=O)(NCCc1csc2nc(-c3ccccc3)nn12)c1cccs1	nt	i	i	i	i	i
CC(C)c1ccc(NC(=O)CN2C(=O)CSc3ccc(S(=O)(=O)N4CCCC4)cc32)cc1	nt	i	i	i	i	i
Brc1ccc(-c2ccc(CNCCSc3nnnn3-c3ccccc3)o2)cc1	i	i	i	i	i	i
Cc1nc(C)c(C(=O)NCc2ccc(Cl)cc2)o1	i	i	i	i	?	i
O=C(Nc1ccc(Cl)c(C(F)(F)F)c1)C(Cc1ccccc1)NS(=O)(=O)c1cccc2nsnc12 (configuration not stated)	i	i	i	?	i	i
COc1ccc(NC(=O)CSc2nc(C)cc(C)c2C(=O)Nc2cccc(C)c2)cc1	i	i	i	i	i	i
Clc1ccc(OCc2nc3ccccc3n2Cc2ccccc2)c(Cl)c1	nt	i	i	i	i	i
